Assay [1] can be described thus: qHTS assay for small molecule agonists of the antioxidant response element (ARE) signaling pathway measured by Nrf2-dependant transcriptional activity (AID 720636; active means well fitted curve in the direction sought with a large enough effect in the repeat runs; an effect the other way counts as inactive or inconclusive;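 further: HepG2 cells with an ARE-driven luciferase reporter; % of control where 0% means no effect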). The following applies: ARE-luc HepG2, Nrf2 luciferase reporter, 16 h; series mostly up to 92.4 µM. Summed up: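 Reporter gene assay, HepG2 ARE-luc: 16 hr compound, 37 C, 5% CO2; read-out luciferase luminescence.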

Assay [2] concerns the target T1, Hexokinase-4 (Homo sapiens) + Glucokinase regulatory protein (Homo sapiens) (UniProt P35557+Q14397). Nature of the assay: qHTS assay for inhibitors of recombinant human GCK-GKRP interaction: Diaphorase-coupled assay (AID 743205). As to conditions: G6PDH/diaphorase resorufin fluorescence; series mostly up to 57.5 µM. In short, it runs like this:
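25 mM Hepes pH 7.6, 5 mM glucose, 0.4 mM ATP, 4 U/ml G6PDH; 10 nM each GST-GCK/FLAG-GKRP. Kinetic fluorescence read, 1/min × 30 min. Normalized: DMSO ± enzyme = max/min.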
On the technique in general: In qHTS, concentration-response curves come from the screen itself.

For assay [3], the target named is T1, Hexokinase-4 (Homo sapiens) + Glucokinase regulatory protein (Homo sapiens). Nature of the assay: qHTS assay for inhibitors of recombinant human GCK-GKRP interaction: ADP-Glo assay (AID 743206).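 Further: plate controls were DMSO plus enzyme for no effect and no enzyme for full effect.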 As to conditions: ADP-Glo luminescence, 60 min, 0% = vehicle-only wells with enzyme present; series mostly up to 76.9 µM. In short, it runs like this:
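GST-GCK and FLAG-GKRP (15 nM each in the dispensed mix, with 2 uM S6P) react with 0.4 mM ATP and 5 mM glucose (final) in Hepes pH 7.6 for 60 min at room temperature. ADP is measured by ADP-Glo luminescence.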

The target is the same in assay [4]. Nature of the assay: qHTS assay for inhibitors of recombinant human GCK-GKRP interaction: HTRF assay (AID 743207).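 Further: 0% = DMSO with GCK present and -100% = DMSO wells lacking GCK.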 As to conditions: recombinant GCK-GKRP HTRF binding, 60 min; series mostly up to 57.5 µM. Summed up: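 5 nM GST-GCK + 5 nM FLAG-GKRP + 2 uM S6P, pH 7.1 buffer (25 mM Hepes, 2 mM MgCl2, 25 mM KCl, 1 mM DTT, Tween/BSA); pin-transferred cpd; anti-FLAG XL665/anti-GST K; 60 min RT; HTRF.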

Assay [5] is described as follows: qHTS assay for cell viability of HEK293 cells (AID 743288). Further: nearly all actives have a fitted effect of over 50% in size. Further: potency means the concentration at half of the fitted maximal effect. On max response: on the % scale 0 is the no-effect control and ±100 the full control effect. As to conditions: ATP luminescence (CellTiter-Glo), 18 h; max response: active compounds read low. Summed up: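 HEK293 parental, 2,000 cells/well; ≥5 h pre-incubation 37 C; pintool compound addition; 18 h, 37 C; CellTiter-Glo 30 min RT; luminescence read.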
A short description of assay [6]: qHTS Assay for Identifying Gametocytocidal Compounds (AID 743244). Further: potency means the concentration at half of the fitted maximal effect.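 On max response: on the % scale 0 is the no-effect control and ±100 the full control effect; actives lower the fluorescent signal which means gametocytes are killed.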 As to conditions: P. falciparum 3D7 stage III-V gametocytes, alamarBlue, 72 h; max response: active compounds read low. Summed up:
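Viability read-out was resazurin reduction (alamarBlue, 24 h) measured at Ex 525/Em 598 nm. Beforehand, late-stage (III-V) 3D7 P. falciparum gametocytes at 20,000 cells/well were incubated with compound 72 h at 37C under 5% CO2.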

Assay [7] is described as follows: qHTS assay for small molecule antagonists of the retinoid-related orphan receptor gamma (ROR-gamma) signaling pathway - cell viability counter screen (AID 720652; active means well fitted curve in the direction sought with a large enough effect in the repeat runs; an effect the other way counts as inactive or inconclusive;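 further: potency means the concentration at half of the fitted maximal effect; compound exposure lasted 16 hr before ATP read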). As to conditions: RORgamma reporter cell line viability counter screen; series mostly up to 92.2 µM. Summed up:
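CHO cells carrying TET-inducible ROR and RORE-luciferase reporter, plated 5 hr, then dosed with compound plus doxycycline. After 16 hr at 37 C, viability read as intracellular ATP by CellTiter-Glo luminescence.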

Values joined by “and” are separate entries in the source; they are usually repeats but may differ in a detail not shown here. Equal values may be shown once. Unmarked numbers belong to inactive results. Results filed as inconclusive are left out. Active and inactive are the calls of the source. Unless noted, the call rests on the fitted dose curve; in most records, active means well fitted curve in the direction sought with a large enough effect; inconclusive means small, poorly fitted or top-dose-only effect, or another doubt; inactive means no such curve, though single readings can be large; an effect the other way counts as inactive or inconclusive.

T1 sequence (P35557 whole entry, looked up): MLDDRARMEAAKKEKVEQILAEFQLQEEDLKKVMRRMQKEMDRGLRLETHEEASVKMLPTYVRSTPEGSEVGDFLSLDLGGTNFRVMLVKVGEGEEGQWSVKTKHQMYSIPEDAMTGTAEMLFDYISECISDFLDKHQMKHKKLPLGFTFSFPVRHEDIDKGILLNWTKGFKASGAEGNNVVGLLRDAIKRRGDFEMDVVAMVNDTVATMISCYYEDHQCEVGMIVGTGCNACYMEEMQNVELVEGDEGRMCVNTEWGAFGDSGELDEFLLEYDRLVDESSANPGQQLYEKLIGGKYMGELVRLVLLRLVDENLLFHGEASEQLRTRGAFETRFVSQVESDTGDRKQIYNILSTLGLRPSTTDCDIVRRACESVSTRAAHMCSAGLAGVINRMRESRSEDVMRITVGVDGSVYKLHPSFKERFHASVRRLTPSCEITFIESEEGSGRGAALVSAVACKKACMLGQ
T1 sequence (Q14397 whole entry, looked up): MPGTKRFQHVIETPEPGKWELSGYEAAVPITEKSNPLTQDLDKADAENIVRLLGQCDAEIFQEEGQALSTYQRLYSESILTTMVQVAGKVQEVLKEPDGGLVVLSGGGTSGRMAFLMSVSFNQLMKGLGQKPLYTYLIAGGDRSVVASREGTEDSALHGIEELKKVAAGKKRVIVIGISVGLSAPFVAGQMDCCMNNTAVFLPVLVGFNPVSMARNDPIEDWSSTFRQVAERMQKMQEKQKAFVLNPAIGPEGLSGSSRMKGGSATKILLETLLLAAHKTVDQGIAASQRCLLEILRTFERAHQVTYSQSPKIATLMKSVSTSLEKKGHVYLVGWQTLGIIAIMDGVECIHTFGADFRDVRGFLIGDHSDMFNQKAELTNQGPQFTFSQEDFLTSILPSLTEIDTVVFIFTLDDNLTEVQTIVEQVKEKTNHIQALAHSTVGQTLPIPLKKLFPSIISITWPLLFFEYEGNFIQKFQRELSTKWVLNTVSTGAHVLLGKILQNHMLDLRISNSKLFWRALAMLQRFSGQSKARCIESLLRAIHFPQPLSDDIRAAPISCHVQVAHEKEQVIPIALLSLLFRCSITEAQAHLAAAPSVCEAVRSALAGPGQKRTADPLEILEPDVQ

Turning to `O=c1[nH]c2ccccc2n1C1CCN(CCCC(c2ccc(F)cc2)c2ccc(F)cc2)CC1`, the Potency result in assay [1] was “inactive”. The outcome in assay [2], in assay [3] and in assay [4] was inactive. Besides, the Potency in assay [5] is 50.1 µM (active).

Take `Cc1ccc2c(n1)Oc1ccc(C(C)C(=O)OCC(=O)N(C)C)cc1C2` (stereo not drawn): in assay [6], the max response is 42.6% and 2.17%. As for `N[C@@H](Cc1ccc(Oc2cc(I)c(O)c(I)c2)c(I)c1)C(=O)O`, in assay [6], the max response was -7.97%. For the compound `CC(C)=CC1C(C(=O)OCc2cccc(Oc3ccccc3)c2)C1(C)C` (stereo not drawn), the max response in assay [6] was 5.27%. For `COc1ccc(Cc2nccc3cc(OC)c(OC)cc23)cc1OC`, the result in assay [2] was inactive. For the same compound, the max response in assay [6] is 8.87% and -8.15%. Regarding `Cc1ccc(-c2nc3ccc(C)cn3c2CC(=O)N(C)C)cc1`, in assay [6], the max response is 7.35%. For the compound `Clc1ccc(CCC(Cn2ccnc2)Sc2c(Cl)cccc2Cl)cc1` (stereo not drawn), in assay [6], the Potency is 7.94 µM (active).

Consider `Clc1ccc(COC(Cn2ccnc2)c2ccc(Cl)cc2Cl)cc1` (stereo not drawn), for which the Potency entry in assay [1] was “inactive”. For the same compound, in assay [6], the Potency was 10 µM (active). Besides, in assay [5], the max response was -21%.

Turning to `N[C@@H]1C[C@H]1c1ccccc1`, the max response in assay [6] was 21.9%. For `Clc1cccc(N2CCNCC2)c1`, in assay [6], the max response was 0.639%.

As to `CC(COc1ccccc1)N(CCCl)Cc1ccccc1` (stereo not drawn), in assay [7], the Potency is 42.2 µM (active). Further, the max response in assay [6] is 3.46%. As to `O=P1(NCCCl)OCCCN1CCCl` (stereo not drawn), in assay [6], the max response is 4.6%. Same read-out and setting: as for `CN(C)CCc1ccc(O)cc1`, the figure is -0.843%. For `O=[N+]([O-])c1cc([As](=O)(O)O)ccc1O`, in assay [6], the Potency is 3.98 µM (active).

Consider `FC(F)(F)c1cccc(C2=CCN(CCc3ccc4ccccc4c3)CC2)c1`, for which the max response in assay [6] is 11.8%.

(Values after PubChem BioAssay (NCATS).)
